Screens from PubChem BioAssay.
LGR2 inh: blocks bursicon-induced cAMP signaling via Drosophila LGR2 | hit rate 0.35% among 380,000 | HEK293 LGR2, CRE-luciferase, bursicon-stimulated, 4 h | inhibition, % at 9.99 µM | AID 720647;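 active = drop in luminescence signal, shown as inhibition above about 50% in the replicate tests, limit read from the data, passing the limit was not always enough; inconclusive = probably only some replicates passing the limit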;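 also: agonist challenge used bursicon conditioned medium at about half maximal strength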
HSP90 inh: inhibitors of HSP90 luciferase refolding in rabbit reticulocyte lysate; luciferase refolding luminescence, 3 h; inhibition, % at 5.6 µM; hit rate 0.91% among 290,000; AID 1789;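 active = inhibition above the screen-wide mean plus 3 SD, computed separately per campaign, cut at about 16% in these data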;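 also: 0% = DMSO wells and 100% = 60 µM geldanamycin wells; inhibitors lower the luminescence because luciferase stays unfolded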
TWEAK-Fn14 inh: TWEAK-Fn14 signaling inhibition | TWEAK-stimulated Fn14 reporter cells, luciferase luminescence, 8 h | inhibition, % at 10 µM | hit rate 2% among 360,000 | AID 1159606; in the data active = inhibition above about 50%
TROY NFkB inh: blocks TROY-dependent signaling in reporter cells. inhibition, % at 10 µM. Q293 LMP1-TROYcd NF-kB luciferase reporter, 4 h. hit rate 0.98% among 360,000;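 active = compounds whose plate-normalised and pattern-corrected inhibition of the luciferase reporter signal at the single screening dose is 50% or more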
HSP90 confirm: HSP90 inhibition, confirmation assay | AID 1846 | inhibition, % at 5.9 µM | shares compounds with HSP90 inh | hit rate 64% among 2,300 | rabbit reticulocyte lysate, luciferase refolding luminescence, 3 h; in the data active = inhibition above about 18%;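 also: 0% = vehicle wells and 100% = reference inhibitor wells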
FLuc counter: blocks native firefly luciferase in HSP90 counter-screen; purified native firefly luciferase, luminescence; inhibition, % at 5.9 µM; shares compounds with HSP90 inh; hit rate 48% among 2,300;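 active = inhibition above the mean inhibition of all tested sample wells plus 3 SD, cut at about 10% in these data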;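 also: 0% = DMSO with luciferase and 100% = wells lacking luciferase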
Target sequence (P08659 whole entry, looked up): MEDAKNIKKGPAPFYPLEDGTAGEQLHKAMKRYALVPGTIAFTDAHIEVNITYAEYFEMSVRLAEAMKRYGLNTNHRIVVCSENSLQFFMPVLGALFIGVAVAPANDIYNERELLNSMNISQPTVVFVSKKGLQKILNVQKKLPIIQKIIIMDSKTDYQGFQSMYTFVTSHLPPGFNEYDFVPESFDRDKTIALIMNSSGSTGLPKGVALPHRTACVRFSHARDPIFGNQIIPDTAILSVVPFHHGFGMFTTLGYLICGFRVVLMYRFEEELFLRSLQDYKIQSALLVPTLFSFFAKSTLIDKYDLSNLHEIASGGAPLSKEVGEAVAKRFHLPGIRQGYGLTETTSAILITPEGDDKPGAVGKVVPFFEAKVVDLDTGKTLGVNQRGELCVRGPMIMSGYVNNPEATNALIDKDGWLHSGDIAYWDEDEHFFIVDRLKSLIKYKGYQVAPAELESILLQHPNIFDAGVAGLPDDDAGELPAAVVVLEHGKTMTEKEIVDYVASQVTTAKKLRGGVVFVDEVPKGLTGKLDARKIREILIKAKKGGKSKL
The depositor's hits bear a star; ? = inconclusive; . = not tested or not shown. An excerpt weighted towards active compounds, which were near 2.2% of everything screened.

SMILES | LGR2 inh | HSP90 inh | TWEAK-Fn14 inh | TROY NFkB inh | HSP90 confirm | FLuc counter
O=C(CSc1ccccn1)Nc1nc2ccccc2s1 | -53 | -5 | -9 | -35 | . | .
CC(=O)c1c(C)[nH]c(C(=O)Nc2ccc(Cl)c(S(=O)(=O)N(C)C)c2)c1C | -69 | 1 | -40 | -43 | . | .
Cc1ccc(-c2onc3ccc(C4OCCO4)cc23)cc1 | -46 | 35* | 1 | -61 | 1 | -20
COc1ccc(-c2cc3nnc(-c4ccccc4)nc3s2)cc1 | . | 21* | 72* | 63* | 45* | 43*
O=C(/C=C\Nc1ccc2c(c1)OCO2)c1ccccn1 | . | 71* | 104* | 75* | 96* | 90*
Cc1ccccc1Nc1nc(-c2sc(NC(=O)c3ccc([N+](=O)[O-])cc3)nc2C)cs1 | . | 79* | . | . | 53* | -4
Cc1ccc(C(C)NC(=O)Cc2cccs2)cc1C (stereo not given) | 1 | 3 | 10 | 8 | . | .
COc1cccc(S(=O)(=O)N[C@H]2C=C[C@H](CC(=O)NCc3ccncc3)O[C@H]2CO)c1 | -12 | . | . | . | . | .
COc1ccc(S(=O)(=O)Nc2ccc3c(c2)OC[C@@H](C)N(C(=O)NC(C)C)C[C@@H](C)[C@H](OC)CN(C)C3=O)cc1 | 8 | . | . | . | . | .
O=C(COC(=O)c1nsc(Cl)c1Cl)NC1CCCC1 | 15 | 23* | 16 | -2 | -5 | -14
Cc1ccc(S(=O)(=O)N(C)C[C@@H]2OCc3ccccc3-c3ccccc3C(=O)N([C@H](C)CO)C[C@H]2C)cc1 | 9 | . | . | . | . | .
CCN1C(=O)CC(N2CCC(c3nc4ccccc4[nH]3)CC2)C1=O (stereo not given) | -2 | 23* | -11 | 6 | 24* | 5
C/C=C/c1ccc([C@@H]2[C@H](CO)N(Cc3cncnc3)C23CN(C(=O)CC)C3)cc1 | 5 | . | . | . | . | .
O=C(c1noc2c1CCCC2)N1CCCC(N2CCN(c3ccccc3F)CC2)C1 (stereo not given) | . | 3 | 4 | -4 | . | .
COC(=O)c1ccc(COc2ccc3c(C)c(C)c(=O)oc3c2)o1 | -113 | 18* | -40 | -59 | 76* | -17
Fc1ccc(-c2nnc(NC3=NCCCCC3)o2)cc1 | . | 73* | 99* | 77* | 81* | 76*
CC1=CC(=C2C(=O)c3ccccc3C2=O)C=C(C)N1C | -12 | -1 | 10 | -21 | . | .
CCc1cc(=O)oc2cc(OCc3ccc(C(=O)O)o3)ccc12 | -22 | 27* | -25 | -50 | 33* | -3
O=C1CN(S(=O)(=O)c2cc(Br)ccc2Br)CCN1 | 12 | . | -7 | -14 | . | .
O=C(CN1C(=O)c2ccccc2S1(=O)=O)c1ccc(Cl)cc1Cl | 103* | 89* | 105* | 87* | 91* | 29*
O=C(C[C@@H]1C=C[C@@H](NC(=O)Nc2ccc3c(c2)OCO3)[C@H](CO)O1)NCc1ccccc1 | 12 | . | . | . | . | .
C[C@H]1CN([C@@H](C)CO)S(=O)(=O)c2ccc(-c3cccc(C#N)c3)cc2O[C@H]1CN(C)C | 1 | . | . | . | . | .
O=C(/C=C\Nc1ccccn1)c1ccc(Cl)cc1 | . | 39* | 87* | 50 | 80* | 73*
C[C@@H]1CN([C@H](C)CO)C(=O)Cc2cc(NC(=O)C3CC3)ccc2O[C@@H]1CN(C)CC1CC1 | 3 | . | . | . | . | .
Cc1ccc(-c2csc(NC(=O)c3ccc(-c4ccccc4)cc3)n2)o1 | . | 37* | 67* | 49 | 36* | 0
SMILES | LGR2 inh | HSP90 inh | TWEAK-Fn14 inh | TROY NFkB inh | HSP90 confirm | FLuc counter
C=CCN=c1scc(-c2ccco2)n1/N=C/c1ccc(O)c(O)c1O | -18 | 17* | 48 | -7 | 25* | -22
Cc1ccc(C(C)NC(=O)Cc2cccs2)c(C)c1 (stereo not given) | 9 | 30* | -1 | -13 | -10 | -11
CCCn1c(C)cc(C(=O)COC(=O)c2nccnc2N)c1C | 31 | 25* | 72* | 56* | 40* | 57*
Cc1cnc(NC(=O)c2ccc(OCC3CCCO3)cc2)s1 (stereo not given) | 87* | 47* | 85* | 43 | 60* | 51*
COc1ccc(-c2ccc3c(c2)[C@H]2[C@H](CCN2C(=O)c2cnccn2)[C@H](CO)N3)cc1 | -32 | . | . | . | . | .
Cc1cc(C(=O)CSc2ccc(F)cc2)cc(C)c1OC(=S)N(C)C | . | 75* | 100* | . | 70* | 74*
Cc1ccccc1S(=O)(=O)N1C[C@H](O)COC[C@H]2O[C@H](CC(=O)N3CCOCC3)CC[C@@H]21 | -15 | . | . | . | . | .
CC(C)c1ccc(OCc2nc(-c3ccccn3)no2)c(Br)c1 | . | -3 | 38 | 7 | . | .
O=C(C[C@H]1CC[C@H]2[C@@H](COC[C@@H](O)CN2C(=O)Nc2ccccc2)O1)NCCc1ccncc1 | -19 | . | . | . | . | .
COc1cccc(-c2ccc([C@@H]3[C@@H](CO)N(C(=O)C4CC4)C34CN(C(C)=O)C4)cc2)c1 | -8 | . | . | . | . | .
CCCS(=O)(=O)c1cnc(C2COc3ccccc3O2)nc1N (stereo not given) | 95* | 93* | 102* | 81* | 88* | 80*
O=C(Oc1ccc(/C=N/Nc2ccccc2)cc1)c1ccccc1 | . | -6 | -9 | -33 | . | .
OC[C@@H]1CN(Cc2ccc(F)cc2)C[C@H](n2cnc3c(Nc4ccccc4)ncnc32)O1 | -7 | . | 11 | -2 | . | .
Cc1ccc2c(c1)N(C(=O)CCC(=O)NCc1ccccc1)CC(C)O2 (stereo not given) | -1 | -3 | 1 | -5 | . | .
CC(=O)c1cccc(NC(=O)c2ccc3c(c2)CCN3S(=O)(=O)c2ccccc2)c1 | 3 | 20* | 74* | 49 | 2 | -6
COCC(=O)N[C@@H]1CC[C@H](CC(=O)NCc2ccc(Cl)cc2)O[C@@H]1CO | -4 | . | . | . | . | .
O=C(O)c1cccc(NC(=O)c2ccccc2)c1 | 29 | . | -18 | -61 | . | .
C[C@H](CO)N1C[C@H](C)[C@H](CN(C)Cc2ccccn2)Oc2ncc(C#C[C@@H](C)O)cc2C1=O | -5 | . | . | . | . | .
CCO[C@H]1OC(C(=O)N2CCN(C)CC2)=C[C@@H](c2csc3ccccc23)[C@@H]1CCCO | 14 | 18* | 3 | -6 | -4 | -6
C[C@@H]1CN([C@@H](C)CO)C(=O)Cc2cc(NC(=O)CCN3CCOCC3)ccc2O[C@@H]1CN(C)C(=O)Nc1ccccc1 | -1 | . | . | . | . | .
Cc1ccc(-c2cnc3c(c2)C(=O)N([C@H](C)CO)C[C@@H](C)[C@H](CN(C)C(=O)Cc2ccccc2)O3)cc1 | 12 | . | . | . | . | .
COc1ccc(NC(=S)Nc2ccc3nsnc3c2)cc1 | -47 | 43* | -4 | -35 | 4 | -21
Cc1ccccc1-c1ccc([C@H]2[C@H](CO)N3C(=O)CN(C(=O)Cc4ccccn4)C[C@@H]23)cc1 | 3 | . | . | . | . | .
COc1ccc(NC(=O)Nc2cccc3c2O[C@@H](CN(C)C(=O)Nc2ccc(C(F)(F)F)cc2)[C@@H](C)CN([C@@H](C)CO)C3=O)cc1 | 8 | . | . | . | . | .
C=CCn1c(C)cc(C(=O)CN2NS(=O)(=O)c3ccccc3C2=O)c1C | -95 | 35* | 40 | 69* | 36* | 12*
Cc1cc(C(=O)N2CCN(c3ccc(C(F)(F)F)cn3)CC2)c(C)o1 | -4 | -1 | -11 | 16 | . | .
CN(C)c1ccc(N=Nc2ccccc2Br)cc1 | ? | 52* | 77* | 47 | 65* | 54*
CC(=O)N(C1=C(N2CCOCC2)C(=O)c2ccccc2C1=O)c1ccc(C(=O)O)cc1 | 3 | 24* | 18 | 14 | 6 | 1
